# In PubChem BioAssay:
# Values without a mark were called inactive. Calls of active or inactive are those of the source. Rule as the data show it, unless noted: active = inhibition above about 42%; inactive = the rest.
# Target: Nuclear receptor subfamily 5 group A member 2 (Homo sapiens) (UniProt O00482)
# Assay: LRH-1 (NR5A2) inverse agonists, retest, confirmation, cell-based, luminescence (AID 651613);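 also: HEK293T cells co-transfected with LRH-1 and StAR promoter luciferase reporter; 0% = vehicle wells and 100% = parental cells lacking receptor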
# Conditions: cell-based LRH-1 luciferase reporter, inverse agonism; at 3.6 µM; hits give high values
# Chain of Nuclear receptor subfamily 5 group A member 2 (Homo sapiens) (O00482 whole entry, looked up): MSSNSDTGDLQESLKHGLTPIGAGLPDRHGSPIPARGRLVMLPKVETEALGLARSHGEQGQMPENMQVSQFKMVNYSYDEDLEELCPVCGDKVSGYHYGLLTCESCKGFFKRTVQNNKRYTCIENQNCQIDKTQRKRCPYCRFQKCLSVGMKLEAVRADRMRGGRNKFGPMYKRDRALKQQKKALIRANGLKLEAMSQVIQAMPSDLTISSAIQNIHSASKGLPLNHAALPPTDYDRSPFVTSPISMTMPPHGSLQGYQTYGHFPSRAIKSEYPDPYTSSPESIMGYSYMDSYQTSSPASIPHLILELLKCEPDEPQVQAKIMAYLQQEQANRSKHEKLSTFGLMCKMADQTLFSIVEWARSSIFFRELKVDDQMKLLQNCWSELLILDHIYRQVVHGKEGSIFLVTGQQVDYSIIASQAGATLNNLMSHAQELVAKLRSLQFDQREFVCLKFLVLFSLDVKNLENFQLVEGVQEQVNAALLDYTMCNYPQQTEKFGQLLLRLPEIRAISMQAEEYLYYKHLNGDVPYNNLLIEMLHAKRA
row,SMILES,inhibition
1,O=C(N/N=C/c1ccc(Sc2ccccn2)o1)c1cccc([N+](=O)[O-])c1,44.3% (active)
2,CCOc1ccc(NC(=O)CSc2nc3cccnc3n2CCOC)cc1,64.4% (active)
3,COC(=O)c1ccc(NC(=O)CSc2nc3ncccc3[nH]2)cc1,50.8% (active)
4,COc1ccccc1-n1c(SCC(=O)Nc2ccc(Cl)cc2)nc(O)c(Cc2ccccc2)c1=O,55.1% (active)
5,CC1(C)CC(=O)C=C(c2ccc3c(c2)OCO3)C1,40.6%
6,CC1(C)Cc2c(sc3nc(SCC(=O)NCc4ccco4)n(-c4ccccc4)c(=O)c23)CS1,41.6% (active)
7,CN(C)c1ccc(C(=O)OCC(=O)Nc2ccc(N3CCOCC3)cc2)cc1,62% (active)
8,O=C(CSc1nc2ccc(F)cc2c(=O)n1-c1ccccc1)Nc1ccc2c(c1)CCC2,43.3% (active)
9,COc1cccc(NC(=O)c2oc3ccccc3c2NC(=O)C2CC2)c1,50.6% (active)
10,O=C(COC(=O)c1ccc(=O)n(Cc2ccccc2)n1)Nc1ccc2c(c1)OCCO2,51.1% (active)
11,O=C(COc1ccc2c3c(c(=O)oc2c1)CCCC3)NCCCN1CCOCC1,44.6% (active)
12,COc1ccc(-c2cc3ccccc3oc2=O)cc1NC(=O)c1ccc([N+](=O)[O-])o1,16%
13,CC(=O)Nc1ccc(N=c2cc([N+](=O)[O-])cc(Cl)n2O)cc1,59.6% (active)
14,COCC(=O)NC1CCN(CC(=O)Nc2ccc(OC)cc2[N+](=O)[O-])CC1,60.2% (active)
15,O=[N+]([O-])c1ccc(N2CCN(Cc3ccccc3)CC2)c2c1no[n+]2[O-],57.3% (active)
16,Cn1nnnc1Sc1ncnc2scc(-c3ccc(-c4ccccc4)cc3)c12,33.6%
17,CN1CCN(C2=C(Cl)C(=O)N(c3ccc(Cl)c(Cl)c3)C2=O)CC1,39.3%
18,O=C(Nc1ccc(Cc2ccncc2)cc1)c1ccc([N+](=O)[O-])o1,55.5% (active)
19,Nc1cccc(OCCCCCOc2cccc(N)c2)c1,41.7% (active)
20,COc1ccc2nc(N3CCN(C(=O)c4ccc([N+](=O)[O-])o4)CC3)sc2c1,64.3% (active)

row,SMILES,inhibition
1,CCS(=O)(=O)Nc1cccc(-c2ccc3nnc(-c4cccnc4)n3n2)c1,52.1% (active)
2,COc1cc2c(cc1OC)CN(C(=O)c1ccc([N+](=O)[O-])o1)CC2,65.1% (active)
3,CC(O)(c1ccc(F)c(F)c1)c1nc(-c2ccc(S(C)(=O)=O)cc2)cs1 (stereo not given),53.5% (active)
4,CC(=O)Nc1ccc2nc(NC(=O)c3ccc([N+](=O)[O-])o3)sc2c1,53.5% (active)
5,COc1ccc(OC)c(CCNC(=O)Cn2nc(C)c3c(C)n(-c4ccc(C)cc4)nc3c2=O)c1,68% (active)
6,COc1cc(C(=O)Nc2sc3c(c2C#N)CCN(C(C)=O)C3)cc(OC)c1OC,66.3% (active)
7,Cc1ccccc1Oc1nc2c(C)cccn2c(=O)c1/C=C(\C#N)C(=O)NC1CCS(=O)(=O)C1 (stereo not given),52.6% (active)
8,O=C(c1ccc([N+](=O)[O-])s1)N1CCN(c2ncccn2)CC1,30.8%
9,Cc1cc(N2CCN(C(=O)c3ccco3)CC2)n2nc(-c3cccc(F)c3)cc2n1,54.6% (active)
10,COCCn1c(SCC(=O)Nc2ccc(NC(C)=O)cc2)nc2ccccc2c1=O,57.9% (active)
11,Cc1ccc(C)c(NC(=O)CSc2nnc(CCNC(=O)OC(C)(C)C)o2)c1,59.2% (active)
12,CC(=O)N1CCc2c(sc(NC(=O)c3ccc([N+](=O)[O-])o3)c2C#N)C1,36%
13,CCOC(=O)c1ccc(N2CCN(C(=O)c3ccccc3)CC2)c(NC(=O)c2ccco2)c1,38.6%
14,CCN(Cc1ccccc1)c1ccc(/C=N/N2CCOCC2)cc1,26%
15,CC(C)[C@H](NC(=O)OCc1ccccc1)C(=O)OCC(=O)Nc1ccc(N2CCOCC2)cc1,59.9% (active)
16,CCOC(=O)c1c(C)[nH]c(C(=O)COC(=O)/C=C/c2ccc3c(c2)OCO3)c1C,36.5%
17,Cc1ccnc2nc(C(=O)OCC(=O)Nc3ccc([N+](=O)[O-])cc3Br)nn12,38.9%
18,C=CCn1c(CCNC(=O)c2cccs2)nnc1SCC(=O)Nc1cccc(Cl)c1C,57.9% (active)
19,CCOc1ccc(NC(=O)CSc2nc3ccccc3c(=O)n2CCCC(=O)NCC2CCCO2)cc1 (stereo not given),41.9% (active)
20,O=C(NCc1ccc2c(c1)OCO2)c1cc([N+](=O)[O-])ccc1N1CCCCC1,36.2%

# Target: Steroidogenic factor 1 (Homo sapiens) (UniProt Q13285)
# Sequence (Q13285 whole entry, looked up): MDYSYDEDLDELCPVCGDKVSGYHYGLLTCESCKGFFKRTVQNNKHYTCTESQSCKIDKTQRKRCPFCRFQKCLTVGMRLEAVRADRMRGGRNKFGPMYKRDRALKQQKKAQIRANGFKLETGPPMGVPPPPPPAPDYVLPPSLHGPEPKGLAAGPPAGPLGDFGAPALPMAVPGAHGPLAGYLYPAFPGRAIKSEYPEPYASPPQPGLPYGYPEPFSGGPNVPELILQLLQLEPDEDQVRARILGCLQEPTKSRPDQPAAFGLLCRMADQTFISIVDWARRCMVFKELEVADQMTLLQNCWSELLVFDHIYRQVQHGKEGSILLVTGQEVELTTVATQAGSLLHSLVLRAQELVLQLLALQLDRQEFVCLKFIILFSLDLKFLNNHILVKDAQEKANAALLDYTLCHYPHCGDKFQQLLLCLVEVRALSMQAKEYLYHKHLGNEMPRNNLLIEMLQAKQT
# Assay: SF1 (NR5A1) inverse agonists, counter-screen for LRH-1 inverse agonist project, cell-based, luminescence, high throughput (AID 651614; in the data active = inhibition above about 44%;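 also: cells cotransfected with StAR promoter reporter and SF1 expression vector; 0% = vehicle on cells with receptor and 100% = vehicle on cells lacking receptor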)
# Conditions: cell-based SF1 luciferase reporter, at 3.6 µM, hits give high values
row,SMILES,inhibition
1,O=C(N/N=C/c1ccc(Sc2ccccn2)o1)c1cccc([N+](=O)[O-])c1,40%
2,CCOc1ccc(NC(=O)CSc2nc3cccnc3n2CCOC)cc1,62.1% (active)
3,COC(=O)c1ccc(NC(=O)CSc2nc3ncccc3[nH]2)cc1,52.6% (active)
4,COc1ccccc1-n1c(SCC(=O)Nc2ccc(Cl)cc2)nc(O)c(Cc2ccccc2)c1=O,56% (active)
5,CC1(C)CC(=O)C=C(c2ccc3c(c2)OCO3)C1,42.1%
6,CC1(C)Cc2c(sc3nc(SCC(=O)NCc4ccco4)n(-c4ccccc4)c(=O)c23)CS1,40.7%
7,CN(C)c1ccc(C(=O)OCC(=O)Nc2ccc(N3CCOCC3)cc2)cc1,55.8% (active)
8,O=C(CSc1nc2ccc(F)cc2c(=O)n1-c1ccccc1)Nc1ccc2c(c1)CCC2,47.9% (active)
9,COc1cccc(NC(=O)c2oc3ccccc3c2NC(=O)C2CC2)c1,47.1% (active)
10,O=C(COC(=O)c1ccc(=O)n(Cc2ccccc2)n1)Nc1ccc2c(c1)OCCO2,43.7% (active)
11,O=C(COc1ccc2c3c(c(=O)oc2c1)CCCC3)NCCCN1CCOCC1,45% (active)
12,COc1ccc(-c2cc3ccccc3oc2=O)cc1NC(=O)c1ccc([N+](=O)[O-])o1,22.5%
13,CC(=O)Nc1ccc(N=c2cc([N+](=O)[O-])cc(Cl)n2O)cc1,57.8% (active)
14,COCC(=O)NC1CCN(CC(=O)Nc2ccc(OC)cc2[N+](=O)[O-])CC1,60.8% (active)
15,O=[N+]([O-])c1ccc(N2CCN(Cc3ccccc3)CC2)c2c1no[n+]2[O-],63.1% (active)
16,Cn1nnnc1Sc1ncnc2scc(-c3ccc(-c4ccccc4)cc3)c12,39.4%
17,CN1CCN(C2=C(Cl)C(=O)N(c3ccc(Cl)c(Cl)c3)C2=O)CC1,41.6%
18,O=C(Nc1ccc(Cc2ccncc2)cc1)c1ccc([N+](=O)[O-])o1,63.6% (active)
19,Nc1cccc(OCCCCCOc2cccc(N)c2)c1,54% (active)
20,COc1ccc2nc(N3CCN(C(=O)c4ccc([N+](=O)[O-])o4)CC3)sc2c1,61.8% (active)

row,SMILES,inhibition
1,CCS(=O)(=O)Nc1cccc(-c2ccc3nnc(-c4cccnc4)n3n2)c1,49.5% (active)
2,COc1cc2c(cc1OC)CN(C(=O)c1ccc([N+](=O)[O-])o1)CC2,64.4% (active)
3,CC(O)(c1ccc(F)c(F)c1)c1nc(-c2ccc(S(C)(=O)=O)cc2)cs1 (stereo not given),49.5% (active)
4,CC(=O)Nc1ccc2nc(NC(=O)c3ccc([N+](=O)[O-])o3)sc2c1,55.8% (active)
5,COc1ccc(OC)c(CCNC(=O)Cn2nc(C)c3c(C)n(-c4ccc(C)cc4)nc3c2=O)c1,63.8% (active)
6,COc1cc(C(=O)Nc2sc3c(c2C#N)CCN(C(C)=O)C3)cc(OC)c1OC,62.2% (active)
7,Cc1ccccc1Oc1nc2c(C)cccn2c(=O)c1/C=C(\C#N)C(=O)NC1CCS(=O)(=O)C1 (stereo not given),51.3% (active)
8,O=C(c1ccc([N+](=O)[O-])s1)N1CCN(c2ncccn2)CC1,41.5%
9,Cc1cc(N2CCN(C(=O)c3ccco3)CC2)n2nc(-c3cccc(F)c3)cc2n1,60.6% (active)
10,COCCn1c(SCC(=O)Nc2ccc(NC(C)=O)cc2)nc2ccccc2c1=O,52% (active)
11,Cc1ccc(C)c(NC(=O)CSc2nnc(CCNC(=O)OC(C)(C)C)o2)c1,59.8% (active)
12,CC(=O)N1CCc2c(sc(NC(=O)c3ccc([N+](=O)[O-])o3)c2C#N)C1,43.8% (active)
13,CCOC(=O)c1ccc(N2CCN(C(=O)c3ccccc3)CC2)c(NC(=O)c2ccco2)c1,40.9%
14,CCN(Cc1ccccc1)c1ccc(/C=N/N2CCOCC2)cc1,34.2%
15,CC(C)[C@H](NC(=O)OCc1ccccc1)C(=O)OCC(=O)Nc1ccc(N2CCOCC2)cc1,59.2% (active)
16,CCOC(=O)c1c(C)[nH]c(C(=O)COC(=O)/C=C/c2ccc3c(c2)OCO3)c1C,43.6% (active)
17,Cc1ccnc2nc(C(=O)OCC(=O)Nc3ccc([N+](=O)[O-])cc3Br)nn12,32.1%
18,C=CCn1c(CCNC(=O)c2cccs2)nnc1SCC(=O)Nc1cccc(Cl)c1C,53.4% (active)
19,CCOc1ccc(NC(=O)CSc2nc3ccccc3c(=O)n2CCCC(=O)NCC2CCCO2)cc1 (stereo not given),40.1%
20,O=C(NCc1ccc2c(c1)OCO2)c1cc([N+](=O)[O-])ccc1N1CCCCC1,47.6% (active)
